We go through 40 compounds from PubChem BioAssay (NCATS).

Results filed as inconclusive are left out. Unmarked numbers belong to inactive results. Active and inactive are the calls of the source. Calls follow the shape of the dose curve; as a rule, active = well fitted inhibition curve with a large enough effect; inconclusive = small, poorly fitted or top-dose-only effect; inactive = no such curve, though single readings can be large or run the other way.
% is scaled to controls: 0 for no effect and ±100 for the full control effect; potency is read from the fitted curve at half-maximal effect.

Sequence of Cytochrome P450 2D6 (Homo sapiens) (P10635 whole entry, looked up): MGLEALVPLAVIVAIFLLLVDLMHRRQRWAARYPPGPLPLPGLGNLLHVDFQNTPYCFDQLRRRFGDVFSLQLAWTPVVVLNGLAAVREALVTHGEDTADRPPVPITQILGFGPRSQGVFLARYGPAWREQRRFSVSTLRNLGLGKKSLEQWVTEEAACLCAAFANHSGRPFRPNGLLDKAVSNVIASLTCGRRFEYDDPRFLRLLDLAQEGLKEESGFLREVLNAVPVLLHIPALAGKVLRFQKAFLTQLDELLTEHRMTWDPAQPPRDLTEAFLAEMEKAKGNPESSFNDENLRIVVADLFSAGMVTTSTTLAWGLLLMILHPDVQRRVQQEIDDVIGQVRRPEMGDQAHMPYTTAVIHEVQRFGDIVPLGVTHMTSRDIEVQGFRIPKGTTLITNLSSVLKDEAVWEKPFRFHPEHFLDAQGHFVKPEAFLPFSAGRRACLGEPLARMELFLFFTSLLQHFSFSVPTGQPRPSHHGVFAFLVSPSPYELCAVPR

This test concerns the target Cytochrome P450 2D6 (Homo sapiens) (UniProt P10635). Nature of the test: qHTS Assay for Inhibitors and Substrates of Cytochrome P450 2D6 (AID 891). Also: nearly all actives have a fitted effect of over 60% in size. To be noted: recombinant CYP2D6, luciferin-ME EGE luminescence; series mostly up to 57.1 µM; activity change, negative = inhibition: at the top concentration. Here is the method: NIH Molecular Libraries Screening Centers Network [MLSCN]
NIH Chemical Genomics Center [NCGC]
The P450 gene superfamily is involved in the metabolism and clearance of xenobiotics. This assay used human CYP2D6 to measure the demethylation of ethylene glycol ester of luciferin 6' methyl ether (Luciferin-ME EGE; […]) to luciferin. The luciferin is then measured by luminescence after the addition of a luciferase detection reagent. Luciferin-ME EGE concentration in the assay was equal to its Km for CYP2D6. Inhibitors and some substrates limit the production of luciferin, and decrease measured luminescence.
NCGC Assay Protocol Summary:
Two uL of enzyme and substrate mix (final concentrations: 5nM CYP2D6, 30uM Luciferin-ME EGE, 100mM KPO4) were dispensed into a white, solid bottom 1536-well microtiter plate. 23nL of compound was transferred by a pin tool. The plate was incubated at room temperature for 10 min. Two uL of an NADPH regeneration solution (Promega supplied reagent) was dispensed and the reaction was allowed to continue for 60 min at room temperature. Then the reaction was stopped by reconstituted luciferin detection buffer. After another 20 min of incubation the plate was read on the ViewLux (Perkin Elmer) at 60 sec exposure and 2x2 binning. This protocol was carried out with Promega-Glo reagents and further information can be found at http://www.promega.com/tbs/tb325/tb325.pdf. Data were normalized to the to AC100 inhibition (1.43 uM quinidine).
Keywords: P450, CYP2D6, Luciferase, MLSMR, MLSCN, NIH Roadmap, qHTS, NCGC
In the case of `COc1ccc2[nH]cc(CCNc3ncnc4ccc(-c5cccnc5)cc34)c2c1`, the Potency was 7.94 µM (active).
For the compound `COc1ccc(NC(=O)N2CC[C@@]3(CCCN(C(=O)c4cnccn4)C3)C2)cc1`, the “activity change, negative = inhibition” value was 25.3%.
`Cn1cccc1C(=O)N1CCC[C@@]2(CCN(Cc3ccccc3)C2)C1`: the Potency is 2 µM (active).
Still for that read-out and setting: to `COc1ccccc1CN1CC[C@@]2(CCCN(C(=O)c3cccn3C)C2)C1` belongs 0.316 µM (active); to `c1ccc2c(N3CCNCC3)nc(-c3ccc4c(c3)OCO4)nc2c1`, 3.16 µM (active).
The same measure, in the same setting: to `O=C(c1ccncc1)N1CCC2(CC1)CN(c1ccccc1)C2` belongs 7.94 µM (active); to `Cn1cccc1C(=O)N1CCC[C@@]2(CCN(Cc3cc(C(F)(F)F)cc(C(F)(F)F)c3)C2)C1`, 3.98 µM (active); to `c1cncc(-c2nc(N3CCNCC3)c3ccccc3n2)c1`, 7.94 µM (active).
On to `CN(C)c1ccc(-c2cc(-n3ccnc3)ncn2)cc1`, for which the Potency was 7.94 µM (active).
On the same count and under the same terms, to `O=C(c1ccco1)N1CCC2(CC1)CN(C(c1ccccc1)c1ccccc1)C2` belongs 1.26 µM (active).
For the compound `COC(=O)N1CCC[C@@]2(CCN(c3ccncc3)C2)C1`, the “activity change, negative = inhibition” value was 27%.
For `CN(C)Cc1ccccc1-c1cc(NC2CC2)ncn1`, the Potency is 0.0398 µM (active).
With `O=C(c1cnccn1)N1CCC[C@@]2(CCN(Cc3cc(C(F)(F)F)cc(C(F)(F)F)c3)C2)C1`, the Potency is 3.16 µM (active).
`CCNc1ncc2nc(C)c(=O)n(-c3ccc(OC)cc3)c2n1`: the “activity change, negative = inhibition” value was -2.35%.
For `COCC(=O)N1CCC[C@@]2(CCN(Cc3ccccc3)C2)C1`, the Potency is 6.31 µM (active).
Same read-out and setting: to `COC(=O)N1CCC2(CC1)CN(C(c1ccccc1)c1ccccc1)C2` belongs 0.794 µM (active); to `O=C(c1ccco1)N1CCC2(CC1)CN(Cc1cc(C(F)(F)F)cc(C(F)(F)F)c1)C2`, 6.31 µM (active); to `O=C(c1ccncc1)N1CCC2(CC1)CCN(c1cccc(-c3ccccc3)c1)CC2`, 7.94 µM (active).
For the compound `COc1ccccc1CN1CCC2(CC1)CCN(C(C)=O)CC2`, the Potency is 5.01 µM (active).
Same read-out and setting: to `Cc1ccccc1-c1nccc(NCc2cccs2)n1` belongs 2.51 µM (active).
The same measure, in the same setting: to `CCNc1ncc2nc(-c3cc(F)cc(F)c3)c(=O)n(C[C@H]3CCCO3)c2n1` belongs 0.158 µM (active).
In the case of `Cc1noc(C)c1C(=O)N1CCC2(CC1)CCN(c1cccc(-c3ccccc3)c1)CC2`, the “activity change, negative = inhibition” value was -10.7%.
`COC(=O)N1CCC[C@@]2(CCN(C(c3ccccc3)c3ccccc3)C2)C1`: the Potency was 2 µM (active).
Still for that read-out and setting: to `CN(C)Cc1ccccc1-c1nc(N2CCOCC2)c2ccccc2n1` belongs 7.94 µM (active).
For `COc1ccccc1CN1CC[C@@]2(CCCN(C(C)=O)C2)C1`, the Potency was 3.16 µM (active).
On the same count and under the same terms, to `CN(C)Cc1ccccc1-c1cc(N(C)Cc2ccco2)ncn1` belongs 7.94 µM (active); to `COCC(=O)N1CCC2(CC1)CN(C(c1ccccc1)c1ccccc1)C2`, 2.51 µM (active); to `COCC(=O)N1CCC[C@@]2(CCN(Cc3ccccc3OC)C2)C1`, 6.31 µM (active).
Consider `c1cncc(CNc2nc(-c3ccoc3)nc3ccccc23)c1`, for which the Potency is 5.01 µM (active).
`Cc1noc(C)c1C(=O)N1CCC2(CCCN(C(c3ccccc3)c3ccccc3)C2)CC1`: the Potency is 2 µM (active).
For `CN1CCN(c2ncnc3ccc(-c4ccc5c(c4)OCO5)cc23)CC1`, the Potency is 0.251 µM (active).
The same measure, in the same setting: to `CC(=O)NCCNc1nc(-c2ccccc2C(F)(F)F)nc2ccccc12` belongs 3.98 µM (active); to `CC(C)CN1CC[C@@]2(CCCN(S(=O)(=O)c3ccccc3)C2)C1`, 0.501 µM (active).
On the same count and under the same terms, to `c1csc(CNc2ccnc(-c3ccoc3)n2)c1` belongs 3.16 µM (active).
Consider `COc1ccc(-n2c(=O)c(-c3cccs3)nc3cnc(N(C)C)nc32)cc1`, for which the “activity change, negative = inhibition” value was -4.44%.
As to `Cc1ccccc1-c1ccc2ncnc(NC3CC3)c2c1`, the Potency was 7.94 µM (active).
Same read-out and setting: to `COc1ccccc1CN1CCCC2(CCN(S(C)(=O)=O)CC2)C1` belongs 0.0631 µM (active); to `CNc1ccnc(-c2ccccc2OC)n1`, 5.01 µM (active).
Same read-out and setting: to `O=C(c1ccco1)N1CCC[C@@]2(CCN(Cc3ccccc3)C2)C1` belongs 2 µM (active).
`COc1ccccc1CNc1ccnc(-c2ccc3c(c2)OCO3)n1`: the Potency is 0.794 µM (active).
